Assay outcomes from PubChem BioAssay.
Sampled rows, rich in hits. Any-hit rate of the full collection: about 1.3%.
MEX-5 binding: C. elegans MEX-5 TCR-2 RNA binding activity. Q9XUB2. MEX-5/FITC-TCR2 RNA binding, fluorescence polarization; active compounds read low. activity score (negative = inhibition of binding), % at 10 µM. actives 0.38% (n = 300,000). AID 1832;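 active = inhibition past about -25% in most replicates, and total fluorescence under double the plate's negative control median, limit read from the data; inconclusive = replicates evenly split on the limit, or fluorescence at least double controls; inactive = too little inhibition in most replicates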;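 also: 0% = DMSO and -100% = 5 µM competing unlabeled TCR2 RNA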
GLD-1 TGE inh: GLD-1-TGE RNA interaction inhibition (C. elegans) | purified GLD-1 + fluorescein TGE RNA, fluorescence polarization | inhibition, % at 5.96 µM | actives 0.44% (n = 320,000) | Q17339;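 active = percent inhibition above a per-plate cutoff, the plate mean of test compounds plus 3 SD, cut at about 30% in these data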;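 also: 0% = DMSO wells with GLD-1 and probe and 100% = wells lacking GLD-1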
Target sequence (Q17339 whole entry, looked up): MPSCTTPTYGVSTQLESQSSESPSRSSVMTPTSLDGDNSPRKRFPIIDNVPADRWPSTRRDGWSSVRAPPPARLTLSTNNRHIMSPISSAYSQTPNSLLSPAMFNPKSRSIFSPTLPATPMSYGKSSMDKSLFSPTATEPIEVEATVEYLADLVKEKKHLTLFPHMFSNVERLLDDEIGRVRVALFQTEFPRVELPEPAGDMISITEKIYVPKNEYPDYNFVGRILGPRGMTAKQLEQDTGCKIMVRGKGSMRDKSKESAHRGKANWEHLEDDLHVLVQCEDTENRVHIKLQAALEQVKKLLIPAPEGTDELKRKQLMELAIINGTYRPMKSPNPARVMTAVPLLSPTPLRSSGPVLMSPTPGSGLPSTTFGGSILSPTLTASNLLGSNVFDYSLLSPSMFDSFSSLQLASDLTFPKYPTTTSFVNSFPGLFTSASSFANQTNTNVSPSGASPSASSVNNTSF
Bcl-xL primary: Bcl-xL (human) inhibition; Q07817; inhibition, % at 10.9 µM; AID 2129; actives 0.7% (n = 320,000); GST-Bcl-xL / FITC-Bim BH3 peptide fluorescence polarization;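 active = inhibition above the mean of all tested compounds plus 3 SD, cutoff set per campaign, cut at about 30% in these data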;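 also: 0% = DMSO wells and 100% = unlabeled Bim-BH3 peptide competitor; inhibitors lower millipolarization by displacing the labeled peptide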
EBV gp42 inh: blocks Epstein-Barr virus glycoprotein 42 binding. Fluorescence polarization binding assay, mP read-out. inhibition, % (tested at 21.74 µM). actives 0.42% (n = 220,000). Q1HVG2; in the data active = inhibition above about 50%
MCL1 BIM primary: MCL1-BIM-BH3 interaction inhibition (human). GST-MCL1 / FITC-Bim-BH3 fluorescence polarization. inhibition, % at 10.9 µM. actives 0.68% (n = 320,000);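 active = inhibition above the mean inhibition of all tested compounds plus 3 SD, set per campaign, cut at about 40% in these data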;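 also: 0% = DMSO wells and 100% = unlabeled Bim-BH3 peptide control; higher means more loss of mP so more displacement of Bim peptide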
GLD1 RNA confirm: GLD-1 TGE RNA interaction inhibition, confirmation; inhibition, % at 5.96 µM; shares compounds with GLD-1 TGE inh; AID 2459; actives 10% (n = 550); GLD-1/FL-TGE RNA fluorescence polarization, biochemical;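 active = average inhibition across triplicates above the hit cutoff set in the primary screen, cut at about 32% in these data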;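 also: 0% = GLD-1 with RNA probe and DMSO and 100% = wells lacking GLD-1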
Numbers without * were called inactive.

Screening Cc1ccc(C(=O)N(C)CC(=O)Nc2cccc(C)c2C)o1 returned MEX-5 binding 0, GLD-1 TGE inh 2, Bcl-xL primary 4 and MCL1 BIM primary 1.
For NC(=O)c1ccc(NC(=O)CN2CCN(Cc3ccccc3)CC2)cc1 the results were MEX-5 binding -5, GLD-1 TGE inh -2, Bcl-xL primary 3 and MCL1 BIM primary 4.
CC(C)CCn1c(Cl)nc2c1c(=O)n(C)c(=O)n2C was read as MEX-5 binding -3, GLD-1 TGE inh 31*, Bcl-xL primary 7, EBV gp42 inh 3, MCL1 BIM primary 3 and GLD1 RNA confirm -2.
COc1ccc2c(c1)CC/C(=C\c1ccc(C)o1)C2=O was read as MEX-5 binding -2, GLD-1 TGE inh 39*, Bcl-xL primary 43*, EBV gp42 inh -4, MCL1 BIM primary 48* and GLD1 RNA confirm -12.
For Nc1nc(-c2ccccc2)c(N=Nc2ccccc2Cl)s1 the results were MEX-5 binding 0, GLD-1 TGE inh 159*, Bcl-xL primary 1, EBV gp42 inh 1, MCL1 BIM primary 4 and GLD1 RNA confirm -1.
Screening C=CCN1C=C2C(=O)C(C)(OC(=O)C3CCCC3)C(=O)C=C2C=C1c1ccsc1 (centres undefined) returned MEX-5 binding -6, GLD-1 TGE inh 32*, Bcl-xL primary 31*, EBV gp42 inh -4, MCL1 BIM primary 38 and GLD1 RNA confirm 3.
O=C1CS/C(=C\[N+](=O)[O-])N1c1ccccc1 was read as MEX-5 binding -45*, GLD-1 TGE inh 35*, Bcl-xL primary 1, EBV gp42 inh -21, MCL1 BIM primary -10 and GLD1 RNA confirm 56*.
For CC(C)c1ccc[n+](-c2nc([O-])sc2C=O)c1 the results were MEX-5 binding -4, GLD-1 TGE inh 3, Bcl-xL primary 8, EBV gp42 inh -7 and MCL1 BIM primary 3.
COc1ccc(C(=O)NC(=S)Nc2ccc(CN3CCOCC3)cc2)cc1 was read as MEX-5 binding -3, GLD-1 TGE inh 64*, Bcl-xL primary 6, EBV gp42 inh -5, MCL1 BIM primary 5 and GLD1 RNA confirm 3.
`CC(C)OP(=O)(OC(C)C)C(Nc1ccccc1)c1cccnc1` (centres undefined) gave MEX-5 binding 0, GLD-1 TGE inh 3, Bcl-xL primary 0, EBV gp42 inh -3 and MCL1 BIM primary 6.
`CCOC(=O)C1CCN(C(=O)c2ccc3c(c2)NC(=O)/C(=C\c2ccc(C)cc2)S3)CC1` gave MEX-5 binding inconclusive, GLD-1 TGE inh 35*, Bcl-xL primary 37*, MCL1 BIM primary 42* and GLD1 RNA confirm 19.
Screening COc1cccc(C(=O)Nc2cc(-c3cn4cccnc4n3)ccc2C)c1 returned MEX-5 binding 2, GLD-1 TGE inh 5, Bcl-xL primary -2, EBV gp42 inh 5 and MCL1 BIM primary -4.
Screening CCOC(=O)CNc1c(-c2ccc(OC)cc2)nc2ccc(Cl)cn12 returned MEX-5 binding -11, GLD-1 TGE inh 37*, Bcl-xL primary 16, EBV gp42 inh 12, MCL1 BIM primary 18 and GLD1 RNA confirm 20.
Screening Clc1ccc(CCNc2nc3ccccc3n3nnnc23)cc1 returned MEX-5 binding 0, GLD-1 TGE inh -3, Bcl-xL primary -2, EBV gp42 inh -16 and MCL1 BIM primary -1.
For C=CCNC(=O)C1CCC(=O)N1S(=O)(=O)c1ccc(C)cc1 (centres undefined) the results were MEX-5 binding -2, GLD-1 TGE inh -4, Bcl-xL primary -3 and MCL1 BIM primary 1.
Screening Cc1ccc(-c2nc(-c3ccncc3)no2)cc1C returned MEX-5 binding 2, GLD-1 TGE inh 37*, Bcl-xL primary 4, MCL1 BIM primary 5 and GLD1 RNA confirm -2.
O=C(c1ccc2c(=O)n(Cc3ccccc3Cl)c(=S)[nH]c2c1)N1CCOCC1 was read as MEX-5 binding 1, GLD-1 TGE inh 3, Bcl-xL primary -7 and MCL1 BIM primary 2.
Screening COC(=O)C(=C/C=C/N1CCOCC1)C(=O)OC returned MEX-5 binding -12, GLD-1 TGE inh 18, Bcl-xL primary 10, EBV gp42 inh -11 and MCL1 BIM primary 5.
For Cc1ccc(S(=O)(=O)c2cc3ccccc3oc2=O)cc1 the results were MEX-5 binding -2, GLD-1 TGE inh 4, Bcl-xL primary 6, EBV gp42 inh 6 and MCL1 BIM primary -1.
`CC(C)CCN(C(=O)CCCSc1nc2ccccc2[nH]1)c1c(N)n(Cc2ccccc2)c(=O)[nH]c1=O` gave MEX-5 binding -14, GLD-1 TGE inh 47*, Bcl-xL primary 26, MCL1 BIM primary 27 and GLD1 RNA confirm 65*.
For CCN(CC)C(=O)CSc1nc2ccc(NC(=O)CSc3nccn3C)cc2s1 the results were MEX-5 binding 0, GLD-1 TGE inh 2, Bcl-xL primary 3, EBV gp42 inh -7 and MCL1 BIM primary 5.
`CCOC(=O)C1=C(O)c2ccccc2C(=O)/C1=C\c1ccc(C)cc1` gave GLD-1 TGE inh 57*, Bcl-xL primary 37*, EBV gp42 inh -1, MCL1 BIM primary 43* and GLD1 RNA confirm -6.
Screening CC[C@]12CCCN3CCc4c(n(c5ccccc45)[C@](O)(C(=O)OC)C1)[C@@H]32 returned GLD-1 TGE inh 2, Bcl-xL primary 3 and MCL1 BIM primary 5.
O=C(CSc1ccc(-c2ccco2)nn1)NCc1ccccc1Cl was read as MEX-5 binding -4, GLD-1 TGE inh 34*, Bcl-xL primary 42*, EBV gp42 inh 11, MCL1 BIM primary 41* and GLD1 RNA confirm -7.
For CCN1C=C(Cc2ccc(F)cc2)C2=C(C1)C(c1ccc(F)cc1)C(C#N)=C(N)O2 (centres undefined) the results were MEX-5 binding -1, GLD-1 TGE inh 41*, Bcl-xL primary 10, EBV gp42 inh -14, MCL1 BIM primary 8 and GLD1 RNA confirm 5.
`Cc1cc(=O)oc2c3c(ccc12)OC/C3=N/N` gave MEX-5 binding -3, GLD-1 TGE inh 1, Bcl-xL primary 7, EBV gp42 inh -17 and MCL1 BIM primary 9.
Screening O=c1[nH]nc(CNc2ccc(C(F)(F)F)cc2)c2ccccc12 returned MEX-5 binding 0, GLD-1 TGE inh 2, Bcl-xL primary 5, EBV gp42 inh 9 and MCL1 BIM primary 9.
For Cc1c(O)ccc2cc(S(=O)(=O)c3ccccc3)c(=O)oc12 the results were MEX-5 binding -24, GLD-1 TGE inh 34*, Bcl-xL primary 37*, MCL1 BIM primary 37 and GLD1 RNA confirm 49*.
Screening C=CCn1c(CCNC(=O)c2cccs2)nnc1SCC(=O)c1ccc(Cl)cc1 returned MEX-5 binding 0, GLD-1 TGE inh 86*, Bcl-xL primary -2, EBV gp42 inh 0, MCL1 BIM primary -1 and GLD1 RNA confirm 8.
